Compound activity (PubChem BioAssay)
Compounds with a hit are over-represented: about 11% of the library has one in this group of screens.
MCF10A rerep: A quantitative high throughput screen for small molecules that induce DNA re-replication in MCF 10a normal breast cells. Potency, µM (doses to about 46.1 µM), usual class: activators. actives 2.9% (n = 350,000). AID 624296, 2012. MCF 10A DNA re-replication, Hoechst nuclear intensity, 48 h; note: nearly all actives have a fitted effect of over 50% in size
VP16 counter: VP16 counterscreen qHTS for inhibitors of ROR gamma transcriptional activity; Drosophila S2 Gal4-VP16 UAS-luciferase, luminescence, 20 h; Potency, µM (highest dose often 53.6 µM), hits mostly inhibitors; actives 3.5% (n = 310,000); AID 2546, 2010;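 note: Gal4-VP16 expression switched on by copper sulfate through the metallothionein promoter; nearly all actives have a fitted effect of over 50% in size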
RORg inh: qHTS for inhibitors of ROR gamma transcriptional activity. Nuclear receptor ROR-gamma (Mus musculus), P51450. Drosophila S2 Gal4-RORgamma UAS-luciferase reporter, 20 h. Potency, µM (series often up to 53.6 µM), most hits filed as inhibitors. actives 5.4% (n = 310,000). AID 2551, 2010; note: nearly all actives have a fitted effect of over 60% in size
Target sequence (P51450 whole entry, looked up, the tested form may be a part): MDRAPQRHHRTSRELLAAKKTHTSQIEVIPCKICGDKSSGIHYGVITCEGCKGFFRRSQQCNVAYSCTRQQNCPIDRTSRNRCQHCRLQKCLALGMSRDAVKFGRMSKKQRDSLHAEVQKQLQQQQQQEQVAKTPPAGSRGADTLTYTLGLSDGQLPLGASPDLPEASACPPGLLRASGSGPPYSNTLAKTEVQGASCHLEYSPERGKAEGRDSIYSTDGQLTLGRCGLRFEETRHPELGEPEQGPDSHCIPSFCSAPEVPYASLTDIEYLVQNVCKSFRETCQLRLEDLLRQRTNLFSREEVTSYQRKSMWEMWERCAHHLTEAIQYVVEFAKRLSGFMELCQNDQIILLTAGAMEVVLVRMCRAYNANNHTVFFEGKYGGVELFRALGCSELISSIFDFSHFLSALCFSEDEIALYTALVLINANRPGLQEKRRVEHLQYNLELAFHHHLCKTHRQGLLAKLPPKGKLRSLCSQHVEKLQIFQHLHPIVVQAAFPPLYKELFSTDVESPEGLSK
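Stably transfected Drosophila Schneider cells are the test system, with ROR gamma fused to Gal4 and luciferase under UAS control; luminescence is read after 20 hr of 700 uM copper sulfate induction at ambient temperature.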
SW480 rereplic: A quantitative high throughput screen for small molecules that induce DNA re-replication in SW480 colon adenocarcinoma cells. SW480 DNA re-replication, Hoechst DNA content imaging, 48 h. actives 1.8% (n = 340,000). Potency, µM (top dose mostly 46.1 µM), most hits filed as activators; note: nearly all actives have a fitted effect of over 55% in size
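SW480 cells exposed to compounds for 48 hr at 37 C, 5% CO2, then Hoechst-stained 40 min. Nuclear DNA content imaged by fluorescence scanning (405 nm excitation, 500-530 nm emission); re-replication scored as increased high-intensity nuclei.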
IL1B secr inh: qHTS for Inhibitors of Inflammasome Signaling: IL-1-beta AlphaLISA Primary Screen; activity change, % at 57.5 µM; AID 743279, 2014; THP-1 LPS/ATP IL-1B secretion, AlphaLISA, 16 h; stronger effect = lower value; actives 4.7% (n = 360,000); in the data active = activity change below about -50%; inconclusive = mostly about -30% to -49%
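THP-1 cells pretreated 1 hr with compounds (up to 57.5 uM final), then stimulated with LPS (250 ng/mL final) plus ATP (1.25 mM final); secreted IL-1B measured by AlphaLISA after 16 hr, decreased signal indicating inhibition.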
Hits are given with their value; – = inactive; ? = inconclusive; · = no result given; [ ] = remark or other dose. Unless noted, calls come from the whole dose curve; as a rule, active = well fitted curve in the direction sought with a large enough effect; inconclusive = small, poorly fitted or top-dose-only effect, or another doubt; inactive = no such curve, though single readings can be large; an effect the other way counts as inactive or inconclusive.

SMILES | MCF10A rerep | VP16 counter | RORg inh | SW480 rereplic | IL1B secr inh
COc1ccccc1-c1oc2ccccc2c(=O)c1O | · | – | 20µM | · | ·
C[C@@H]1CCCCO[C@H](CN(C)C(=O)Nc2ccc3c(c2)OCO3)[C@H](C)CN([C@@H](C)CO)C(=O)c2cc(NS(=O)(=O)c3ccc(Cl)cc3)ccc2O1 | · | · | · | · | –
O=C(CC1S/C(=N/N=C2CCCCCC2)NC1=O)Nc1ccccc1C(F)(F)F (centres undefined) | – | ? | 5.6µM | – | –
O=C(NCCCN1CCOCC1)c1ccc(CSc2ccc(Cl)cc2)cc1 | ? | – | – | ? | -62.1
Brc1cc(Br)c2ncnc(N3CCCCC3)c2c1 | 5.8µM | – | –[10 µM] | ? | –
CC(C)(C)c1ccc(OCC(=O)Nc2ccc(-c3nc4cccnc4o3)cc2)cc1 | 16µM | – | – | – | –
O=C(NCc1cccc(F)c1)c1[nH]c(C(F)(F)F)nc1-c1ccccc1 | · | · | · | · | –
COc1cc2c(cc1OC)C(c1ccccc1C)CC(=O)N2 (centres undefined) | – | – | – | – | –
Cn1nc(-c2ccccc2)c(CO)c1Oc1ccc(F)cc1 | 21µM | – | – | – | –
C=CCn1c(CNc2ccccc2)nnc1SCC(=O)N/N=C/c1ccc(O)cc1O | 16.4µM | – | – | – | –
CCCn1c(=O)c2c(C(=O)OCC)cc(-c3ccco3)nc2n(CCC)c1=O | 11.6µM | – | – | – | –
O=C(O)c1cccc(CSc2nnc(-c3ccco3)o2)c1 | – | ? | ? | – | –
O=C(Cc1ccccc1)N/N=C/c1ccc2cccc(O)c2n1 | ? | ? | 7.9µM | ? | –
CN(C)Cc1ccccc1-c1ccc2ncnc(NC3CC3)c2c1 | · | – | – | · | ·
CCn1c(SCC(=O)NCc2ccccc2)nc2nc3c(cc2c1=O)CCCC3 | – | – | – | – | –
O=c1c(O)c(-c2ccccc2)oc2cccc(O)c12 | · | 7.94µM | 3.98µM | · | ·
O=c1[nH]c(/C(Cl)=C/c2c(F)cccc2Cl)nc2cc(Cl)ccc12 | ? | – | ? | – | –
O=[N+]([O-])c1cc(Br)c(O)c(/C=N/Nc2nnnn2-c2cccc3ccccc23)c1 | 4.11µM | 6.31µM | 3.16µM | – | –
Cc1[nH]n(-c2nc(-c3ccc(Cl)cc3)cs2)c(=O)c1N=Nc1ccc(O)cc1 | ? | – | – | – | -51
Cc1cccc(C)c1NC(=O)C1(C)CN(S(C)(=O)=O)CC(=O)N1CCc1ccc(O)cc1 (centres undefined) | · | · | · | · | –
Cc1ccccc1N=C1C(=O)Nc2ccccc21 | – | · | · | – | –
C/C(=N\OCc1nc2ccccc2c(=O)n1/N=C/c1cc(C)cc([N+](=O)[O-])c1O)c1ccccc1 | – | – | – | – | –
O=C1NC(=Nc2ccccc2)SC1Cc1ccccc1 (centres undefined) | – | – | – | 5.8µM | –
COc1ccc(-c2n[nH]c(=S)n2-c2ccc3c(c2)OCCO3)cc1OC | – | – | – | – | –
O=C(CCSc1ccccc1)Nc1nnc(-c2cccs2)o1 | – | 10µM | 4.47µM | – | –
SMILES | MCF10A rerep | VP16 counter | RORg inh | SW480 rereplic | IL1B secr inh
Cc1ccccc1-n1nc2c(c1NC(=O)C1CCCC1)CS(=O)(=O)C2 | 18.4µM | – | – | – | –
O=C(CSc1nnnn1-c1ccc(Cl)cc1)Nc1cccnc1Cl | – | ? | ? | – | –
Cc1cccc(OCCSc2nc(N)cc(N)n2)c1 | ? | – | ? | 16µM | –
O=C(O)c1cc(N=Nc2ccc([N+](=O)[O-])cc2)ccc1O | · | – | – | · | ·
O=C(NCc1ccco1)c1cccc(-c2cncc3nccn23)c1 | · | · | · | · | –
CC(=O)C1=C(C)NC(SCc2cccc([N+](=O)[O-])c2)=C(C#N)C1c1ccco1 (centres undefined) | – | – | – | ? | -66
Cc1ccc(NC(=O)/C=C/c2ccc(S(=O)(=O)N3CCOCC3)cc2)cc1S(=O)(=O)N(C)C | – | · | · | ? | –
CCCCC(=O)NNC(=S)NC(=O)c1cccc([N+](=O)[O-])c1 | – | 0.891µM | 1µM | – | –
